This is one part of a sample in which hits are shown more often than they occur.
DUX4 inh – inhibitors of DUX4-driven ZSCAN4 reporter expression, primary screen, 293T cells, Gaussia and Italica luciferase; AID 1224904, 2016; 37,000 compounds, 0.8% hits; activity change, negative = inhibition, % (no concentration beside the values); 293T-iDUX4 ZSCAN4-Gaussia luciferase reporter, 24 h; stronger effect = lower value;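 active means mean inhibition of at least 10% in the main channel, exceeding the control channel by a set limit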;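 further: 0% = median of neutral control wells and -100% = median of positive control wells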
Starred values were filed as active, the others as inactive.

SMILES	DUX4 inh
CCCC(=O)N1CC2(C1)CN(Cc1ccncc1)[C@H](CO)c1[nH]c3cc(OC)ccc3c12	10
COc1cccc(CN2CCCCN3[C@@H](CO)[C@@H](c4ccc(-c5ccccc5OC)cc4)[C@@H]3C2)c1	3
O=C1CNC[C@H]2[C@@H](c3ccc(C4=CCCC4)cc3)[C@H](CO)N12	18
O=C(C[C@H]1CC[C@H]2[C@@H](COC[C@@H](O)CN2S(=O)(=O)c2cccc(Cl)c2)O1)N1CCOCC1	6
c1ccc(-c2ccc(C3[C@H]4CNC[C@@H]3N4Cc3nccs3)cc2)cc1 (stereo partly drawn)	9
C[C@H](CO)N1C[C@H](C)[C@H](CN(C)Cc2cccc(O)c2)OCc2ccccc2-c2c(n(C)c3ccccc23)C1=O	-29*
CN(C)C(=O)c1cccc(-c2ccc(C3[C@H]4CNC[C@@H]3N4S(=O)(=O)c3ccc(Cl)cc3)cc2)c1 (stereo partly drawn)	16
Cc1noc(C)c1NC(=O)NCC[C@@H]1CC[C@H](NC(=O)Cc2cccnc2)[C@@H](CO)O1	7
COc1ccc(NC(=O)N2C[C@@H]3N[C@H](C2)C3c2ccc(-c3cncnc3)cc2)cc1 (stereo partly drawn)	9
O=C(Nc1cccc(F)c1)N1CCCCN2[C@H](C1)[C@@H](c1ccc(-c3ccncc3)cc1)[C@@H]2CO	7
C[C@@H]1CN([C@H](C)CO)C(=O)c2c(c3ccccc3n2C)-c2ccccc2CO[C@@H]1CN(C)Cc1ccncc1	-1
COCC#Cc1ccc([C@@H]2[C@@H](CO)N3CCCCN(C(=O)Nc4cc(F)ccc4F)C[C@@H]23)cc1	-1
N#C[C@H]1N[C@H](CO)[C@H]1c1ccc(C#CC2CCCC2)cc1	2
Cc1ccccc1-c1ccc([C@@H]2[C@@H](CO)N3CCCCN(S(=O)(=O)c4ccc(F)cc4)C[C@H]23)cc1	-40*
CC=Cc1ccc2n(c1=O)C[C@H]1[C@H](CO)[C@@H](C(=O)NCc3ccccn3)[C@@H]2N1C (mixture of isomers)	1
COc1ccc(-c2ccc([C@@H]3[C@@H](C#N)N(C(=O)CN(C)C)[C@@H]3CO)cc2)cc1	0
O=S(=O)(Cc1ccccc1)N1CCCCN2[C@H](CO)[C@@H](c3ccc(-c4ccc(F)cc4)cc3)[C@@H]2C1	-32*
COc1cccc(S(=O)(=O)N2CCCCN3[C@H](CO)[C@H](c4ccc(C#CCC(C)C)cc4)[C@@H]3C2)c1	-49*
CC(C)NC(=O)Nc1ccc2c(c1)C(=O)N([C@H](C)CO)C[C@H](C)[C@H](CN(C)S(=O)(=O)c1ccc(F)cc1)OCCCC[C@@H](C)O2	5
Cc1ccccc1-c1ccc([C@@H]2[C@@H](CO)N3CCCCN(C(=O)Nc4cccc(F)c4)C[C@@H]23)cc1	-27*
C[C@H](CO)N1C[C@H](C)[C@H](CN(C)C(=O)Nc2ccc3c(c2)OCO3)Oc2c(NS(=O)(=O)c3ccc(Cl)cc3)cccc2C1=O	4
N#C[C@@H]1[C@H](c2ccccc2)[C@@H](CO)N1S(=O)(=O)Cc1ccccc1	-1
COc1ccc(C#Cc2ccc3c(c2)[C@@H]2[C@@H](CCN2C(=O)c2cccc(F)c2)[C@@H](CO)N3)cc1	21
O=C(Cc1ccccc1)N1CC(=O)N2[C@H](CO)[C@@H](c3ccc(C#CCc4ccccc4)cc3)[C@@H]2C1	-33*
CN(C)CC#Cc1ccc([C@@H]2[C@H](CO)N3CCCCN(C(=O)Nc4cc(F)ccc4F)C[C@@H]23)cc1	20
SMILES	DUX4 inh
CC(C)NC(=O)N1CC[C@H]2[C@@H]1c1cc(C#Cc3cccnc3)ccc1N(C)[C@H]2CO	5
COc1cccc(-c2ccc(C3[C@@H]4CN(S(=O)(=O)c5ccccc5F)C[C@H]3N4)cc2)c1 (stereo partly drawn)	-7
C[C@@H]1CN([C@H](C)CO)C(=O)c2c(c3ccccc3n2C)-c2ccccc2CO[C@H]1CN(C)Cc1cccc2c1OCCCO2	-32*
COc1ccc(C#Cc2ccc([C@@H]3[C@@H](CO)N4CCCCN(C)C[C@H]34)cc2)cc1	-7
C/C=C/c1ccc([C@@H]2[C@@H](CN(CC)C(C)=O)N(C(=O)C3CC3)[C@H]2CO)cc1	-3
CCCN1[C@H](C(=O)N2CCCCC2)[C@@H](CO)[C@@H]2Cn3c(ccc(-c4ccccc4)c3=O)[C@@H]21	-5
Cc1ccccc1-c1ccc([C@@H]2[C@@H](CO)N3C(=O)CN(S(C)(=O)=O)C[C@@H]23)cc1	7
CC(C)CC#Cc1ccc([C@H]2[C@@H](CO)N3C(=O)CN(C(=O)Cc4ccccc4)C[C@H]23)cc1	-3
C[C@H](NC(=O)C[C@H]1CC[C@H]2[C@@H](COC[C@@H](O)CN2C(=O)Nc2cccc(Cl)c2)O1)c1ccccc1	-2
COc1ccccc1CN(C)C[C@H]1OCc2ccccc2-c2c(n(C)c3ccccc23)C(=O)N([C@H](C)CO)C[C@H]1C	-3
COCC(=O)N1C[C@@H](C)[C@@H](OC)CN(C)C(=O)c2ccc(NC(=O)c3cc(C)on3)cc2OC[C@@H]1C	6
Cc1ccc(-c2ccccc2[C@H]2[C@@H](C#N)N(C(=O)NC3CCCC3)[C@H]2CO)cc1	-8
CC(C)C#Cc1ccc([C@@H]2[C@H]3CN(C(=O)c4ccc(F)cc4)CCCCN3[C@H]2CO)cc1	-26*
O=C(NC1CCCCC1)[C@@H]1[C@@H](CO)[C@@H]2Cn3c(cccc3=O)[C@@H]2N1CC1CCCCC1	-7
N#C[C@H]1[C@H](c2ccccc2-c2cccc(F)c2)[C@H](CO)N1C(=O)C1CCC1	-1
Cc1ccccc1-c1ccc(C2[C@@H]3CN(Cc4cccnc4)C[C@H]2N3)cc1 (stereo partly drawn)	-24*
Cc1ccccc1S(=O)(=O)N1CCCCN2[C@H](CO)[C@@H](c3ccc(-c4cccc(F)c4)cc3)[C@H]2C1	-39*
COc1ccc(C#Cc2ccc([C@H]3[C@H]4CN(Cc5ccncc5)CCCCN4[C@H]3CO)cc2)cc1	-55*
C/C=C/c1ccc(C2[C@H]3CNC[C@@H]2N3S(=O)(=O)c2ccccc2C)cc1 (stereo partly drawn)	13
COc1cccc(C#Cc2ccc3c(c2)[C@H]2[C@H](CCN2C(=O)c2ccccc2F)[C@H](CO)N3)c1	-28*
Cc1ccccc1-c1ccc(C2[C@H]3CNC[C@@H]2N3S(=O)(=O)c2ccc(F)cc2)cc1 (stereo partly drawn)	2
Cc1noc(C)c1NC(=O)N(C)C[C@@H]1Oc2c(NC(=O)C3CCOCC3)cccc2C(=O)N([C@@H](C)CO)C[C@@H]1C	5
C[C@@H]1CN([C@@H](C)CO)C(=O)CCCn2nncc2CO[C@H]1CN(C)Cc1ccc(C(=O)Nc2ccccc2N)cc1	-25*
CO[C@H](CN(C)C(=O)c1ccc2c(c1)OCO2)[C@@H](C)CN([C@H](C)CO)S(=O)(=O)c1ccc(C)cc1	-1
C[C@@H](NC(=O)C[C@@H]1C=C[C@@H](NS(=O)(=O)c2cccc(F)c2)[C@@H](CO)O1)c1ccccc1	-2
CC(C)CC#Cc1ccc([C@H]2[C@H](CO)N3CCCCN(S(=O)(=O)Cc4ccccc4)C[C@@H]23)cc1	2
COCC#Cc1ccc([C@H]2[C@@H](CO)N3CCCCN(S(=O)(=O)c4ccc(OC)cc4)C[C@H]23)cc1	3
CC(C)CC#Cc1ccc([C@H]2[C@H]3CN(C(=O)c4cccc(F)c4)CC(=O)N3[C@H]2CO)cc1	-4
